Our source for the inhibition values is PubChem BioAssay AID588352 (The Scripps Research Institute Molecular Screening Center, 2011).

Screen size: about 360,000 compounds; about 620 (0.17%) were called active. The list comes from a sample in which actives are over-represented; it also holds similar structures and randomly drawn compounds. Values without a mark were called inactive.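 Rule for the calls: active = inhibition above a per-campaign cutoff, the mean of all compounds plus 3 SD (cut at about 60% in these data); inactive = the rest.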

The term inhibition denotes the change of the read-out against control, counted positive when it falls.

In this test the target is Nuclear receptor coactivator 3 (Homo sapiens) (UniProt Q9Y6Q9). The test is described as follows: SRC3 coactivator transcriptional activity inhibitors, primary screen, cell-based, luminescence (AID 588352).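 Note: 0% = DMSO-treated cells and 100% = gossypol-treated cells at 36 µM; higher means less SRC3-driven luciferase light from the GAL4 reporter.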 The following applies: HEK293 GAL4-SRC3 luciferase reporter, at 3.6 µM, hits give high values.
Chain of Nuclear receptor coactivator 3 (Homo sapiens) (Q9Y6Q9 whole entry, looked up, the tested form may be a part): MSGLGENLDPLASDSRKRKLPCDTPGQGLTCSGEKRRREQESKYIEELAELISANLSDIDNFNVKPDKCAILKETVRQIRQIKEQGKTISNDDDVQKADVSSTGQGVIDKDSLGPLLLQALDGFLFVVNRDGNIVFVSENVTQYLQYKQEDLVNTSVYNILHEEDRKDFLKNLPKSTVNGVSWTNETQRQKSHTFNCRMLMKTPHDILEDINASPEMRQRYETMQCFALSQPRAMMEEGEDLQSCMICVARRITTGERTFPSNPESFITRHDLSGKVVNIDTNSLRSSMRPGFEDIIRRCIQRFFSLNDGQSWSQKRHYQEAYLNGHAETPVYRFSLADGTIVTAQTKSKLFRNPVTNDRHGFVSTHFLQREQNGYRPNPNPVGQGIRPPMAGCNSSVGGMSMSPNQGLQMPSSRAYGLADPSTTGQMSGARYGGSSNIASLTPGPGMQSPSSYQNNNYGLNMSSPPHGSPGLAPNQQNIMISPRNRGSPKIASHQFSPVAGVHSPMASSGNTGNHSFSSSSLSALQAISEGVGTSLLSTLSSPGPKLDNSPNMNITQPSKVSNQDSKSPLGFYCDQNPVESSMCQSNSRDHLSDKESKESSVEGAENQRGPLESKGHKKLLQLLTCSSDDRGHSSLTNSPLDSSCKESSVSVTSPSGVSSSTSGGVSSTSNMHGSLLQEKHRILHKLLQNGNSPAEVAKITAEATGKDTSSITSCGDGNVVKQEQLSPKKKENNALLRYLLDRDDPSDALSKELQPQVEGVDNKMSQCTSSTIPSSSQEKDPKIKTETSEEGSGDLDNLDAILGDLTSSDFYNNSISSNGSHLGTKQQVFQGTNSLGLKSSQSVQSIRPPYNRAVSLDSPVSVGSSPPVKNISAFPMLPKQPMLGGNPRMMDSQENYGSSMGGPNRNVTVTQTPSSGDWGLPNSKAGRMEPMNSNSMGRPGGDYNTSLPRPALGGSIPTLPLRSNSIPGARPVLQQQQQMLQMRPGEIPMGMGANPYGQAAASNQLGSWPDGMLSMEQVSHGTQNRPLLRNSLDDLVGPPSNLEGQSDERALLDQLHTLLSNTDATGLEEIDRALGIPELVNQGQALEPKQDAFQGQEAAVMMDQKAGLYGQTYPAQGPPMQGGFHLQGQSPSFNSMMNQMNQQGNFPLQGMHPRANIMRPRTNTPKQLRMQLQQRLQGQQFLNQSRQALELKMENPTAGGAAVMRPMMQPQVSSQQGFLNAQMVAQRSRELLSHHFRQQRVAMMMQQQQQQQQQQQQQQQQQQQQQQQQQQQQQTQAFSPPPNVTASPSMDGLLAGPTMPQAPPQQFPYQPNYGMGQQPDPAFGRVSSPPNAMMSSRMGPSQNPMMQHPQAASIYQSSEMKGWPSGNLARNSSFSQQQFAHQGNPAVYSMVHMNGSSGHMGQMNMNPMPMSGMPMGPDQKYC
As for `Cc1ccc(S(=O)(=O)NCC(=O)N(CC(=O)NC2CCCCC2)Cc2ccco2)cc1`, the inhibition is 12.3%. The result for `COC(=O)/C(=C1\Oc2ccc(C(C)(C)C)cc2S1)C(F)(F)F` reads 5.95%; that for `Cc1ccc(S(=O)(=O)Nc2ccccc2CNc2c(C)n(C)n(-c3ccccc3)c2=O)cc1`, 22.2%; that for `CC1(C(=O)NS(=O)(=O)c2ccc(C#N)cc2)CCN1C(=O)c1ccc(C2CCCCC2)cc1` (stereo unspecified), 8.43%. For `COc1cc(OC)cc(-c2c(-c3ccc(F)cc3)c3cc(-c4ccc5cc[nH]c5c4)ccc3n2C)c1`, the inhibition is 7.21%. For `Cc1nc2ccccc2n1CC(O)c1ccccc1` (stereo unspecified), the inhibition was -14%.

With `C=CCn1c(C)cc(C2=NNC(=NCC)SC2)c1C`, the inhibition was 86% (active). The figure for `CCNC(=O)NC(=O)C(C)OC(=O)C1CCN(S(=O)(=O)c2ccccc2F)CC1` (stereo unspecified) is 18.3%. With `COc1ccccc1NS(=O)(=O)c1ccc(C)c(C(=O)NNC(=O)c2csc(N3CCOCC3)n2)c1`, the inhibition was -18.4%. The figure for `Cc1ccsc1C(=O)OCC(=O)Nc1cccc(F)c1` is -16.2%. The figure for `COc1ccc2c(c1)c(=Cc1ccc(N(C)C)cc1)c1cc(-c3ccccc3)[n+](C)n12` is 72.6% (active).

As to `O=C(Cc1ccc(S(=O)(=O)N2CCOCC2)s1)Nc1ccc(Br)c(C(F)(F)F)c1`, the inhibition is 4.75%. The figure for `Cc1ccc(NC(=O)CCC(=O)N/N=C/c2ccco2)c(C)c1` is 16.4%; for `CC(C)[C@@H](C(=O)OCC(=O)c1ccc2c(c1)NC(=O)CO2)N1C(=O)c2ccccc2C1=O` it is -6.83%. For `COc1ccc(OC)c(Cc2cnc3nc(N)nc(N)c3c2C)c1`, the inhibition was 63.7% (active). The result for `CC(=O)c1ccc(OC(=O)N2CCOCC2)cc1` reads -9.63%; that for `COc1ccc(OC)c(Nc2nc3ccccc3n3cnnc23)c1`, 9.44%.

`C=CCSc1nnc(Cn2c(=O)sc3ccccc32)n1C`: the inhibition is 5.67%. The figure for `C=CCN(c1ccc(Cl)cc1)S(=O)(=O)c1cccc(C(=O)OCC(=O)N(C)C)c1` is 16.1%; for `CC1(C(=O)O)CCC(C(=O)Nc2ccc(Cl)c(Cl)c2)C1(C)C` (stereo unspecified) it is 7.83%. In the case of `FC(F)(F)c1cccc(-c2nc(COc3ccc(Cl)cc3Cl)no2)c1`, the inhibition was 12.2%. The result for `Cc1cc(NC(=O)CN2C(=O)NC(CC(C)C)C2=O)no1` (stereo unspecified) reads -3.85%; that for `COc1cc(NC(=O)C2=C(C)OCCS2)c(Cl)cc1C(=O)NCCCN1CCCC(C)C1` (stereo unspecified), -22.7%; that for `O=C(NCc1ccco1)C1CCCN1S(=O)(=O)c1ccccc1C(F)(F)F` (stereo unspecified), 8.79%. The result for `Cc1cccc2cc(CN(C(=O)c3cccs3)c3ccccc3)c(=O)[nH]c12` reads 15.8%.

Turning to `CN(CC(=O)Nc1c(Cl)cccc1Cl)C(=O)CC1OC(=O)c2ccccc21` (stereo unspecified), the inhibition was 12.4%.

For `COc1cccc(Nc2nnc(SCC(=O)N3CC(C)OC(C)C3)s2)c1` (stereo unspecified), the inhibition is -8.99%.

In the case of `CN(C)CC(C)(C)CNC(=O)c1cc(Br)cc(Br)c1O`, the inhibition was -17%. The figure for `N=c1c2c(-c3ccccc3)c(-c3ccccc3)n(Cc3ccccc3)c2ncn1CCCO` is 62.7% (active). The result for `C[C@@H]1CN([C@H](C)CO)C(=O)c2cc(-c3ccc(F)cc3)cnc2O[C@H]1CN(C)C(=O)c1ccc(F)cc1` reads -2.15%. The result for `COc1ccc(Cl)cc1NC(=O)C(C)N1CCc2ccccc21` (stereo unspecified) reads -3.25%; that for `CNS(=O)(=O)c1ccc(N2CCCC2=O)c([N+](=O)[O-])c1`, 0.16%. On to `COc1ccc(NC(=S)N2N=CCC2c2ccccc2)cc1` (stereo unspecified), for which the inhibition was -88%. In the case of `COc1ccc(-n2c(C)csc2=S)cc1`, the inhibition was -12.6%. The figure for `O=C(Nc1cc(Br)ccc1F)c1nc[nH]c1C(=O)NCc1ccccc1` is 16.5%.

As to `O=C(CC(O)(C(F)(F)F)C(F)(F)F)Nc1ccc(Cl)c(Cl)c1`, the inhibition is 80% (active).

`Cc1cccc(N2CCN(C(=O)COCc3cc(-c4ccc5c(c4)OCO5)on3)CC2)c1C`: the inhibition was -10.1%. The result for `CC1(C)CC(N2CCN(C(c3ccccc3)c3ccccc3)CC2)=CC(=[N+]2CCCCC2)C1` reads 80% (active); that for `OCCCNc1nccc(-c2cc(Nc3cccc(Cl)c3)ncn2)n1`, 90.9% (active); that for `Cc1c(NC(=O)COC(=O)/C=C/c2cccc(F)c2)c(=O)n(-c2ccccc2)n1C`, -6.79%. As for `CCOc1cc(C2/C(=C(/O)c3ccc(S(=O)(=O)N4CCCCC4)cc3)C(=O)C(=O)N2CCOC)ccc1O` (stereo unspecified), the inhibition is -17.2%. The figure for `CC(C)[C@H](NC(=O)N1CC(=O)Nc2ccccc21)C(=O)N[C@@H](Cc1c[nH]c2ccccc12)C(=O)O` is 11.1%; for `CCCNC(=O)C1(C)CCCN(C(=O)c2cccc(OC(C)=O)c2C)C1` (stereo unspecified) it is -10.9%; for `CCc1ccc(Oc2nc([N+](=O)[O-])nn2C)cc1` it is 12.1%. The figure for `COCCn1cnc2c1c(=O)n(Cc1ccc(Br)cc1)c(=O)n2Cc1ccccc1` is -1.52%.

Turning to `Cc1ccccc1/C=C\c1nc(O)c([N+](=O)[O-])c(=O)[nH]1`, the inhibition is 2.28%. The result for `CC1(C)NC(=O)N(CC(=O)Nc2cc(C(F)(F)F)cc(C(F)(F)F)c2)C1=O` reads 22.2%; that for `Cc1cc(S(=O)(=O)NC2CCCC2)ccc1-n1cnnn1`, 2.04%; that for `Cc1ccc(C)c(S(=O)(=O)N2CC(=O)Nc3ccccc32)c1`, 22.6%.

With `Cc1ccc(C(=O)NNC(=O)OC(C)(C)C)c(Cl)c1`, the inhibition was -22.3%. The figure for `CCc1nc2ccc(C(=O)NCc3ccc(OC)cc3)cn2c1N(CC)Cc1cccc(Br)c1` is 0.61%. The figure for `CC(NC(=O)CCCC1CCCCC1)c1ccc(S(N)(=O)=O)cc1` (stereo unspecified) is 4.7%; for `CCCNC(=O)c1ccc(N2CCC3(CC2)CC(c2ccc(Cl)cc2)=NO3)c([N+](=O)[O-])c1` it is 0.35%.

For the compound `C=CC[C@@H](CC(=O)NCCO)C(=O)N[C@H](C)COC(=O)[C@@H](CC=C)CC(=O)OC(C)(C)C`, the inhibition was 0.5%.

Take `COc1cccc2cc(C(=O)NCc3ccc(C)cc3)c(=N)oc12`: the inhibition was 14.3%.

Turning to `O=S(=O)(Cc1nnnn1-c1ccc(Br)cc1)c1ccc(F)cc1`, the inhibition is -7.02%.
